Here are results for 47 molecules from PubChem BioAssay AID1259415 (National Center for Advancing Translational Sciences (NCATS), 2018).

The whole screen tested about 410,000 compounds, of which about 18,000 (4.4%) were called active. Not shown: some 7% with an inconclusive outcome. The full list was thinned out, with actives kept by preference. Values without a mark were called inactive. Cut-off read from the data, not from the text of the source: active = activity change below about -60%; inconclusive = no clear call, values can overlap the other calls; inactive = above about -39%.
% is set by controls: 0 for no effect and ±100 for the full control effect.

The test in a line: qHTS Assay for inhibitors of the human cytomegalovirus (HCMV). The following applies: HFF cells, HCMV-luciferase reporter, 72 h; at 57.5 µM; hits give low values. The method, boiled down:
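Cell-based, HFFs, 1000 cells/well, 16 h 37C; cpds in DMSO + HCMV-luc, MOI 1 PFU/cell; 72 h 37C; OneGlo luminescence after 5 min RT; norm. to buffer vs Salinomycin 10uM.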
(In general: qHTS replaces the single test concentration by a dilution series.)
With `O=C1CCCC2=C1C(c1cccs1)n1nc(SCc3ccccc3)nc1N2` (configuration not stated), the activity change, negative = inhibition was -15.6%.
For the molecule `CC(CCc1ccccc1)NCC(O)c1cccc([N+](=O)[O-])c1` (configuration not stated), the activity change, negative = inhibition was -22%.
Regarding `CCc1cc2c(cc3c(=O)n(CC(=O)N4CCN(c5cc(Cl)ccc5C)CC4)nc(CC)n32)s1`, the activity change, negative = inhibition was 12.7%.
As to `COc1cccc2c1C(=O)c1c(O)c3c(c(O)c1C2=O)CC(O)(C(C)=NNC(=O)c1ccc(Cl)c(Cl)c1)CC3OC1CC(N)C(O)C(C)O1` (configuration not stated), the activity change, negative = inhibition is -99% (active).
With `O=C(C1CCC1)N1CCc2cc(S(=O)(=O)NCc3cccnc3)ccc21`, the activity change, negative = inhibition was -32%.
For the molecule `COC(=O)Cc1nnn2c1[C@H](C)[C@H](c1ccccc1[N+](=O)[O-])OCC2`, the activity change, negative = inhibition is -4.47%.
For `COc1ccc(CCNS(=O)(=O)c2cccc([N+](=O)[O-])c2)cc1`, the activity change, negative = inhibition was -2.78%.
With `CCc1cc2c(cc3c(=O)n(CC(=O)NCc4cccc(Cl)c4)nc(CC)n32)s1`, the activity change, negative = inhibition was 34.4%.
With `O=C1NC(c2cc3c(cc2Cl)OCO3)Oc2ccccc21` (configuration not stated), the activity change, negative = inhibition was 17.7%.
On to `CCN(C(=O)c1sc2cc(OC)ccc2c1Cl)c1ccccc1`, for which the activity change, negative = inhibition was -99.2% (active).
With `O=C(NCc1ccco1)O[C@H]1CC[C@@]23CCCN2C(=O)CCC[C@H]3[C@H]1Cc1ccccc1` the figure was 13.9%.
Turning to `Cc1ccc(S(=O)(=O)n2nc(C)c(S(=O)(=O)N3CCCCCC3)c2C)cc1`, the activity change, negative = inhibition is 1.89%.
Consider `Cc1ccc(NC(=O)Cn2cnc3nc4c(cc3c2=O)CCCC4)cc1Cl`, for which the activity change, negative = inhibition was 19.1%.
In the case of `O=C(Nc1ccc2c(c1)OCCO2)c1ccc(Cl)c(S(=O)(=O)N2CCCCC2)c1`, the activity change, negative = inhibition is -72.6% (active).
With `COC(=O)c1cc(S(=O)(=O)N2CCN(c3cc(Cl)ccc3C)CC2)c[nH]1`, the activity change, negative = inhibition was -37%.
On to `OC[C@@H]1CN(Cc2ccncc2)C[C@H](n2cnc3c(N4CCN(c5ccccc5)CC4)ncnc32)O1`, for which the activity change, negative = inhibition was -88% (active).
In the case of `CC(C)C(OC(=O)c1cccs1)C(=O)NC1CCCCC1` (configuration not stated), the activity change, negative = inhibition was 55.6%.
In the case of `CCCCCc1c(Cc2ccccc2)ncn1CCc1ccccc1OC` it was -93.7% (active); in that of `CC(C)c1ccc(NC(=O)c2cc(S(=O)(=O)N3CCc4ccccc4C3)ccc2F)cc1`, 3.74%.
Regarding `Cc1cccc(NC(=O)c2nc(S(=O)(=O)Cc3ccccc3)ncc2Cl)c1`, the activity change, negative = inhibition was -100% (active).
In the case of `CCOC(=O)CN(C(=O)COc1nc(C)cc(C)c1C#N)c1ccc(Cl)cc1` it was -1.87%; in that of `COc1ccc(-c2nn(CC(=O)Nc3ccccc3F)c3c2cnc2ccc(F)cc23)cc1`, 39.2%.
Consider `COc1cc(NC(=O)c2cc3ccc4cccnc4c3[nH]2)cc(OC)c1OC`, for which the activity change, negative = inhibition is 65%.
Take `COCCN(Cc1ccco1)C(=O)Cn1ncc2c([nH]c3ccccc32)c1=O`: the activity change, negative = inhibition was 1.17%.
With `C=CCN1C(=O)C(Cc2ccc(OCC)cc2)SC1=Nc1ccc(C(=O)O)cc1` (configuration not stated) the figure was 10.9%; with `Cc1ccc(N(C)C(=O)C2CCN(S(=O)(=O)c3ccc4c(c3)CCCN4C(=O)C3CCC3)CC2)cc1`, 8.58%; with `CC(C)Oc1ccc(/C=N/NC(=O)c2nnn(-c3nonc3N)c2CN(C)C2CCCCC2)cc1`, 7.96%.
Consider `CCc1nc2cccnc2n1-c1ccc(CC(=O)Nc2c(C)cccc2C)cc1`, for which the activity change, negative = inhibition is 0%.
Consider `CCOc1ccc(S(=O)(=O)NCCSc2ccccc2)cc1`, for which the activity change, negative = inhibition is 43.7%.
For the molecule `CCOC(=O)C1C(=O)NCC1c1ccccc1` (configuration not stated), the activity change, negative = inhibition is 25.9%.
In the case of `CCc1cccc(NC(=O)CSc2nccn2C)c1` it was 73.7%; in that of `Cc1ccc(Nc2c(-c3ccc(N(C)C)cc3)nc3nc[nH]n23)cc1`, -7.65%.
Turning to `COc1cccc(NC(=O)CSC2=Nc3ccccc3C3=NC(CC(=O)NC4CCCCC4)C(=O)N23)c1` (configuration not stated), the activity change, negative = inhibition is 14%.
With `CCOCCCNC(=O)c1c(NC(=O)c2nc(SC)ncc2Cl)sc2c1CCCC2`, the activity change, negative = inhibition is 47.5%.
Regarding `Cc1cc(C)c(-c2csc(NC(=O)CCCc3nc4ccccc4c(=O)[nH]3)n2)c(C)c1`, the activity change, negative = inhibition was -72.6% (active).
`O=C(NNC(=S)NC(=O)c1cn(-c2ccccc2)nc1-c1ccccc1)c1ccncc1`: the activity change, negative = inhibition was 21.1%.
Take `CSc1ncnc2c1ncn2CCCNCC1CCCCC1`: the activity change, negative = inhibition was 8.49%.
As for `CCc1ccc(-c2nc(SCC(=O)NC3CCCC3)n[nH]2)cc1`, the activity change, negative = inhibition is -90.7% (active).
In the case of `CC(C)N1C(=O)N(c2ccccc2)C(C)(O)CC1(C)C` (configuration not stated) it was -26.6%; in that of `COc1ccc(CNc2nc(-c3ccc(Cl)cc3)nn2S(=O)(=O)c2ccc(C)cc2)cc1`, 9.27%.
Turning to `COc1ccc(Cl)cc1NC(=O)CCC(=O)c1ccc(C)cc1`, the activity change, negative = inhibition was -19.2%.
With `O=C(CSc1oc(-c2ccc(F)cc2)nc1S(=O)(=O)c1ccc(Br)cc1)NC1CCCCC1` the figure was 5.22%; with `CCOc1ccc(-c2cc3c(=O)n(CC(=O)NCc4ccc(OC)cc4)ccn3n2)cc1`, 78.4%; with `CCOc1ccccc1N(CC)C(=O)c1cc2ccc3cccnc3c2[nH]1`, 36.8%.
Regarding `O=c1nc(N/N=C/c2ccco2)cn[nH]1`, the activity change, negative = inhibition was -3.52%.
As to `Cc1cccc(C(=O)OC(C)C(=O)NC2CCCc3ccccc32)c1O` (configuration not stated), the activity change, negative = inhibition is -10.7%.
Take `Cc1nc2nc(SCC(=O)NC3CCC(C)CC3)nn2c(C)c1Cc1ccccc1Cl` (configuration not stated): the activity change, negative = inhibition was -21.3%.
